Data published in the supplement of paper PMC11732987, “Enantioselective OTUD7B fragment discovery through chemoproteomics screening and high-throughput optimisation” (Communications Chemistry, 2025).

Experiments:
Test in all cases: log2 ratio of Biotin-Ahx-Ub-VS probe labelling (fragment/DMSO); higher = less target engagement (more negative = stronger competition), active = hit call of the paper (q ≤ 0.05, log2 ratio ≤ -1)
Details in all cases: compound concentration: 200 uM; treatment time: 3 h
[1] = molecular target: T1, ALG13 (UniProt Q9NP73)
T1 sequence (whole entry): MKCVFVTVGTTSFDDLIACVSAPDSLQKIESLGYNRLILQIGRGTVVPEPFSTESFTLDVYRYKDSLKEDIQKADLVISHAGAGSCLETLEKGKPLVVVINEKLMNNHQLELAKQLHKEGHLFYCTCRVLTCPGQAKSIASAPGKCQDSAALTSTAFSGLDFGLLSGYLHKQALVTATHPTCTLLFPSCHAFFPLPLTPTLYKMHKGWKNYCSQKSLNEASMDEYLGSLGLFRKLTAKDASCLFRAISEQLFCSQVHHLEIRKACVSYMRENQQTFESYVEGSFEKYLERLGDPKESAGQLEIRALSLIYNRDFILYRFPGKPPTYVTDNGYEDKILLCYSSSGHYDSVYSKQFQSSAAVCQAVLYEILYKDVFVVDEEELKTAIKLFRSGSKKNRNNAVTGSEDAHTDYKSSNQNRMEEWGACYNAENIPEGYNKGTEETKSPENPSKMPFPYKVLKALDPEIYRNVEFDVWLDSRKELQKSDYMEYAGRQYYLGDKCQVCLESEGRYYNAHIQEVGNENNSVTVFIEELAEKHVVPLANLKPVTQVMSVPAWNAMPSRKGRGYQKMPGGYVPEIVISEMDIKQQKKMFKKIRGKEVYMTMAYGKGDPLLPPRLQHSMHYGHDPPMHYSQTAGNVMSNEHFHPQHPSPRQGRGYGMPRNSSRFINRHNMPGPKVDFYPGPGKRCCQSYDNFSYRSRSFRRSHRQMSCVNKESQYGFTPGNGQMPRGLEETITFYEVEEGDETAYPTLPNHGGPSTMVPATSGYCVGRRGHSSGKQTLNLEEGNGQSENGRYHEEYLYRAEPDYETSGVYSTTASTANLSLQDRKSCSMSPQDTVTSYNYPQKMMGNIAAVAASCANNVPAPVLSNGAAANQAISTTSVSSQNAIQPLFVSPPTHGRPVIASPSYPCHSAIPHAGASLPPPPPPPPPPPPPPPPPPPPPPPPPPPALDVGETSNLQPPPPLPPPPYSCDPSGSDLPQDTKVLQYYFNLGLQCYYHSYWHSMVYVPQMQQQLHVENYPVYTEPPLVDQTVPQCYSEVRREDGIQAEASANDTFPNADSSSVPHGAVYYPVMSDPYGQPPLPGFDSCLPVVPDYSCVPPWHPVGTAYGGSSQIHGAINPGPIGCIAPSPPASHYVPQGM
Outline: (§1)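 Global-median-normalised Spectronaut label-free quantities were compared by unpaired t-test, and values are average log2 ratios of fragment over vehicle. Only proteins with ≥2 unique peptides were used. HEK293T lysate (495 µg per sample) was treated in triplicate with fragment at 200 µM or vehicle for 3 h and then with Biotin-Ahx-Ub-VS at 0.5 µM final for 1 h. Labelled DUBs were then NeutrAvidin-enriched, digested with LysC and trypsin, and run by diaPASEF LC-MS/MS.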

[2] = molecular target: ATXN3 (UniProt P54252)
Chain of ATXN3 (P54252 whole entry): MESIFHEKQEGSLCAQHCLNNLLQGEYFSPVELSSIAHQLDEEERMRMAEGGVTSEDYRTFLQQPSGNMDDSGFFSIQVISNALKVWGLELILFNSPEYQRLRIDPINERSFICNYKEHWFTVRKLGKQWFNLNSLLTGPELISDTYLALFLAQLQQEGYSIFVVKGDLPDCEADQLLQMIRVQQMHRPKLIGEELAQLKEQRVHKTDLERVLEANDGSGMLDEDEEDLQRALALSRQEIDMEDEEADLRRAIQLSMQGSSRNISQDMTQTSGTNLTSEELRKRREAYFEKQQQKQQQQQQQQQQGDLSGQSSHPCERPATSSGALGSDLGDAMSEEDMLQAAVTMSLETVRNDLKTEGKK
Outline: as §1

[3] = molecular target: T2, BAP1 (UniProt Q92560)
T2 sequence (whole entry): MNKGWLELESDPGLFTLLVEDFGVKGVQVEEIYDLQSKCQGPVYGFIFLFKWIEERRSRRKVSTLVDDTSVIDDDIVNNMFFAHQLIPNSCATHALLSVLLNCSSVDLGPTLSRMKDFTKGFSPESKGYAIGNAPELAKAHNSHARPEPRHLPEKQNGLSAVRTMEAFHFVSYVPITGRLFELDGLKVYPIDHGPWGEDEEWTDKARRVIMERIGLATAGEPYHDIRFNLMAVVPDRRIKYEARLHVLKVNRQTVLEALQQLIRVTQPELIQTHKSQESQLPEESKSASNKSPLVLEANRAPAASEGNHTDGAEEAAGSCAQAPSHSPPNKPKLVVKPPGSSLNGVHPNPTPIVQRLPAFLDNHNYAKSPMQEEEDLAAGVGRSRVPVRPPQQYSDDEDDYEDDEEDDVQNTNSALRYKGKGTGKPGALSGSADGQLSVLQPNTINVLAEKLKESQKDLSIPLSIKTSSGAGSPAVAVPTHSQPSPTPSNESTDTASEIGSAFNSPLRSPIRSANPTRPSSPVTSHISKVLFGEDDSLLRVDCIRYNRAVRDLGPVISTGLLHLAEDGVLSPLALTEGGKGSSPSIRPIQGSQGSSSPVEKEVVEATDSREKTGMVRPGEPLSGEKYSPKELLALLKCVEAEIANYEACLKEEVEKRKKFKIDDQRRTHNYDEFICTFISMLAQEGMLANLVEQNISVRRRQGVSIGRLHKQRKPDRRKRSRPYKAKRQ
Outline: as §1

[4] = molecular target: EIF3F (UniProt O00303)
Chain of EIF3F (O00303 whole entry): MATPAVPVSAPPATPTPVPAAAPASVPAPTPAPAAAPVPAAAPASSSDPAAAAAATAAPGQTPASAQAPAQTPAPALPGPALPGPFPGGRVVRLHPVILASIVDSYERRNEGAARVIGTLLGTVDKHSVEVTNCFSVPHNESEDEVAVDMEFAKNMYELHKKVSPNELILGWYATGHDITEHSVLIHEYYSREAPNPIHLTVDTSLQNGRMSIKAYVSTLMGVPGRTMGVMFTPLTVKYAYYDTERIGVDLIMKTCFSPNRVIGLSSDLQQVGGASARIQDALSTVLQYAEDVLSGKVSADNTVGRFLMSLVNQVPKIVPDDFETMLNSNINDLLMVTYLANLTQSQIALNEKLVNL
Outline: as §1

[5] = molecular target: EIF3H (UniProt O15372)
Chain of EIF3H (O15372 whole entry): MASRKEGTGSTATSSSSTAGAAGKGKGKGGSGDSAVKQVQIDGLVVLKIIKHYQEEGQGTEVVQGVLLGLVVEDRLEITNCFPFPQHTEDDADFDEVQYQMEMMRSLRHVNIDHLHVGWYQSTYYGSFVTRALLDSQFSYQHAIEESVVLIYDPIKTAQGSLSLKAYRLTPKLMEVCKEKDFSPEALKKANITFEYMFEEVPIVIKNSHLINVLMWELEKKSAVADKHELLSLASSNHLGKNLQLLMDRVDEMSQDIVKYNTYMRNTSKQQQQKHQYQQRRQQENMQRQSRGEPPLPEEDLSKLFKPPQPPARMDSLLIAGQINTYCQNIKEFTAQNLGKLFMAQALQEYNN
Outline: as §1

[6] = molecular target: T3, FAM105A (UniProt Q9NUU6)
T3 sequence (whole entry): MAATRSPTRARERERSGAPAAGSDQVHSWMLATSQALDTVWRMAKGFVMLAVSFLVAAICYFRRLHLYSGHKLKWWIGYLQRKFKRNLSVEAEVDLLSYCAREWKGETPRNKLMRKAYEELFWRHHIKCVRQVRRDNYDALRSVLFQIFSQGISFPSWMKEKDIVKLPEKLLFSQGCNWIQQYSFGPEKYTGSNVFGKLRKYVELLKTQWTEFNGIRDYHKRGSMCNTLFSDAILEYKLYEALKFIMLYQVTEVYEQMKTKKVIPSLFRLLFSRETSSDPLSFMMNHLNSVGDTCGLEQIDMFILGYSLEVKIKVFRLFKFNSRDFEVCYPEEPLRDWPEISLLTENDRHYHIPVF
Outline: as §1

[7] = molecular target: OTUB1 (UniProt Q96FW1)
Chain of OTUB1 (Q96FW1 whole entry): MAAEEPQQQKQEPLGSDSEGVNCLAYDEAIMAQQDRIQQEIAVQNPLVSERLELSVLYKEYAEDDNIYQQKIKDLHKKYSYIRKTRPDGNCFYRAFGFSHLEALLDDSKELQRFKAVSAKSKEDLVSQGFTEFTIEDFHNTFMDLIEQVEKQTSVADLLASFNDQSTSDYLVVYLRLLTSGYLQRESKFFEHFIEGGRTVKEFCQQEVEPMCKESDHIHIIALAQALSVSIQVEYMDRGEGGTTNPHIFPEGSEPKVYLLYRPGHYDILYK
Outline: as §1

[8] = molecular target: T4, OTUD4 (UniProt Q01804)
T4 sequence (whole entry): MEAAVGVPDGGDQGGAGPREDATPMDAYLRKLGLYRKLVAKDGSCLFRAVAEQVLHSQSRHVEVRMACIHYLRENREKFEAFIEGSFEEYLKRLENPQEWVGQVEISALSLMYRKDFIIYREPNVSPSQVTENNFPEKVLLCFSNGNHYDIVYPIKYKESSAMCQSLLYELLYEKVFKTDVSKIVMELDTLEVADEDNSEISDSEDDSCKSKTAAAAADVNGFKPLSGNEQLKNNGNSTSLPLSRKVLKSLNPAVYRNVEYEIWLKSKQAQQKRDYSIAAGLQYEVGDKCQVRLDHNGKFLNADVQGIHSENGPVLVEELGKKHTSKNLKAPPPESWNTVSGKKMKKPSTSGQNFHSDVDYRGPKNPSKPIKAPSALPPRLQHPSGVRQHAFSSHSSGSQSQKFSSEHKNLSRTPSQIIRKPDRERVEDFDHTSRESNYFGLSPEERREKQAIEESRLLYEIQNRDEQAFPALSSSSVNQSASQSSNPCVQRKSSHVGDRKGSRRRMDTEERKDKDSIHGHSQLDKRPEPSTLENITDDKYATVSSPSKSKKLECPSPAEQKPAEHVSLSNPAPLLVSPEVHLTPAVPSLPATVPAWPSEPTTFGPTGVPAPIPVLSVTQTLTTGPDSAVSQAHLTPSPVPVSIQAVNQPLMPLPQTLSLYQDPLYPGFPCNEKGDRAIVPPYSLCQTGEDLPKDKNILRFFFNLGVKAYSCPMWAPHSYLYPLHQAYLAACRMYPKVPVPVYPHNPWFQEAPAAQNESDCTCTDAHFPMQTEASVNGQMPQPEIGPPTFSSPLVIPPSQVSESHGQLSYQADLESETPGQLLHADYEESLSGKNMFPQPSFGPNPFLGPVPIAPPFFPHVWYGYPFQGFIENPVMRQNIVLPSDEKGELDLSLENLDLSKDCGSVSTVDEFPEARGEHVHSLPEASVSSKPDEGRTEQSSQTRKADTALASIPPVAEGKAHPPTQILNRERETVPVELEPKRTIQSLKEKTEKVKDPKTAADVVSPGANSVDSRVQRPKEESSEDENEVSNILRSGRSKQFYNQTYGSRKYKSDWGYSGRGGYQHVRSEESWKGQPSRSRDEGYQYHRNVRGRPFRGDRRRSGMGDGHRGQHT
Outline: as §1

[9] = molecular target: T5, OTUD5 (UniProt Q96G74)
T5 sequence (whole entry): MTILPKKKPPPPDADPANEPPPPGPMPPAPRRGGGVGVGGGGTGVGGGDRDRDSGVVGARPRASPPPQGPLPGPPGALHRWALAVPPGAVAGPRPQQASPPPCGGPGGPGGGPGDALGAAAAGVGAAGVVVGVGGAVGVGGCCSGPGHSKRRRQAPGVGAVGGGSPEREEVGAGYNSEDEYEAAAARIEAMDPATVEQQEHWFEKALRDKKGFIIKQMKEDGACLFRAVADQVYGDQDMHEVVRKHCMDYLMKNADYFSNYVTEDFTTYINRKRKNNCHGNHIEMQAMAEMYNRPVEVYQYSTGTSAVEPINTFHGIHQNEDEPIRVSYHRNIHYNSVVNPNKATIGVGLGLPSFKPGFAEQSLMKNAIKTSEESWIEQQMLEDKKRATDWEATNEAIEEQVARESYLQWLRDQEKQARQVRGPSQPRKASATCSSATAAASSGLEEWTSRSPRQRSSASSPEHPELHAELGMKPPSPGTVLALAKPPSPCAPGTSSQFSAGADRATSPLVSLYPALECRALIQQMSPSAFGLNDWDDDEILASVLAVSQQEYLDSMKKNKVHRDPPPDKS
Outline: as §1

Measured: log2 ratio of Biotin-Ahx-Ub-VS probe labelling

N#Cc1ccccc1N1CCN(C(=O)CCl)CC1
inactive: [1] -0.383 | [4] -0.123 | [5] -0.0881 | [6] 0.162 | [7] -0.449 | [8] -0.714 | [9] -0.872
active: [2] -1.16 | [3] -1.32
